The first experiment addresses GLI3. As to the kind of experiment: pooled miR-30 sensor sort-seq; sequence = guide strand. As to conditions: shRNA.
For TATACTACCTCCATCGGTCAGA, the sensor-assay potency score (higher = more potent) is -0.385.

Regarding TTTGGTCATAGAACTGACCAGA, the sensor-assay potency score (higher = more potent) is -0.608.

Take TTTGAGTGTAACAATACTGATT: the sensor-assay potency score (higher = more potent) is -0.904.

Regarding TTTCGTGTCTTGCTGACTGAAG, the sensor-assay potency score (higher = more potent) is -0.362.

As for TTGTGTCACTGAGCTGTCCTGA, the sensor-assay potency score (higher = more potent) is -0.401.

In the case of TTGTCGGCTTAGGATCTGCTGA, the sensor-assay potency score (higher = more potent) is -0.967.

Sequence TTGAGAATCGTGACCAAGGAGT came in with a sensor-assay potency score (higher = more potent) of -0.494.

For TTGATCTTGGACCTCTTGTTGT, the sensor-assay potency score (higher = more potent) is -0.765.

TCTGATGATAGTATTCTGCTGG came in with a sensor-assay potency score (higher = more potent) of 0.381.

TTTTTCTTTTCAGTGGTCGTGG returned a sensor-assay potency score (higher = more potent) of 0.0526.

For a further experiment, the target named is GLIPR2. The experiment is described as above. The note with it: shRNA.
In turn, TTTCCTGTCTGATCATAGGATG displayed a sensor-assay potency score (higher = more potent) of -0.835.

In the case of ATCTTCTTGGTGTTCTTCCATA, the sensor-assay potency score (higher = more potent) is -1.63.

TTGACAACATTCCCCGCTGGGA yielded a sensor-assay potency score (higher = more potent) of -0.899.

For TATCTGGCCACCACAAAGGAGG, the sensor-assay potency score (higher = more potent) is -1.73.

In turn, TTATAGTTCTTGATTTCACTGT yielded a sensor-assay potency score (higher = more potent) of 0.709.

TTCTTGCAGAGCTTCAGTGGGG gave a sensor-assay potency score (higher = more potent) of -0.474.

Turning to TGCTTGAGGATCCTCGTGCTGG, the sensor-assay potency score (higher = more potent) was -0.832.

On to TCATTGACAACATTCCCCGCTG, for which the sensor-assay potency score (higher = more potent) was -0.0819.

As for ATAGTTCTTGATTTCACTGTAC, the sensor-assay potency score (higher = more potent) was found to be 0.205.

Sequence TTCTTGATTTCACTGTACCATC came in with a sensor-assay potency score (higher = more potent) of -1.16.

TTCTTCCATACCATGGCCGTGA: the sensor-assay potency score (higher = more potent) is -1.01.

As for TATAGTTCTTGATTTCACTGTA, the sensor-assay potency score (higher = more potent) amounted to 0.562.
Note: reference of the scale not given here.
